# Screens as filed in PubChem.
# In the library only some 3.5% were active in any assay of this set; here they are far more common.
# Sm TGR inh = qHTS Assay for the Inhibitors of Schistosoma Mansoni Peroxiredoxins | Schistosoma mansoni thioredoxin glutathione reductase (TGR), Q962Y6 | purified TGR, DTNB reduction, TNB absorbance 405 nm | Potency, µM (series often up to 114 µM), inactives show at the top dose activity change, negative = inhibition, usual class: inhibitors | hit rate 3% among 360,000; further: on the % scale 0 is the no-effect control and ±100 the full control effect; nearly all actives have a fitted effect of over 60% in size
#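 Kinetic colorimetric format: TGR-catalysed, NADPH-driven DTNB reduction monitored via TNB absorbance. Enzyme dispensed at 20 nM; compound exposure 15 min at room temperature before reaction start.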
# Giardia FBPA inh = qHTS Assay for Inhibitors of Fructose-1,6-bisphosphate Aldolase from Giardia Lamblia; A8B2U2; purified Giardia FBPA; Potency, µM (titrated, usually from 59.6 µM), inactives show at the top dose activity, negative = inhibition, usual class: inhibitors; hit rate 0.71% among 290,000; AID 2451, 2010; further: on the % scale 0 is the no-effect control and ±100 the full control effect; nearly all actives have a fitted effect of over 55% in size
# Target sequence (A8B2U2 whole entry, looked up): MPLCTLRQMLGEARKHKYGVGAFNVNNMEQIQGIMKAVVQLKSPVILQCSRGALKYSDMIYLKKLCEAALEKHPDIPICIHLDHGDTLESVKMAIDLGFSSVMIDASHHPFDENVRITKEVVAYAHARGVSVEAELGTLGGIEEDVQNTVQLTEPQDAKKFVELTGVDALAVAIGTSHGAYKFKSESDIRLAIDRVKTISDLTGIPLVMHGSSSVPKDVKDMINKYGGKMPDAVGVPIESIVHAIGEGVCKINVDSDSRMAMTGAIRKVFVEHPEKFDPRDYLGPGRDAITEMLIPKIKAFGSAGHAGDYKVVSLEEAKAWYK
#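 Giardia FBPA (40 nM reagent) was preincubated 10 min at RT with compound (up to 57.5 uM final), then substrate plus GAPDH/TPI/NAD/arsenate coupling system with diaphorase/resazurin was added; resorufin fluorescence (525/598 nm) was read after 20 min.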
# LmPK inh = qHTS Assay for Inhibitors of Leishmania Mexicana Pyruvate Kinase (LmPK); Potency, µM (top dose mostly 57.5 µM), for inactives: at the highest dose activity change, negative = inhibition, actives largely listed as inhibitors; AID 1721, 2009; hit rate 0.37% among 290,000; purified LmPK, Kinase-Glo ATP luminescence, 1 h; further: on the % scale 0 is the no-effect control and ±100 the full control effect
#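 Pyruvate kinase activity monitored as ATP production (luciferase luminescence). Conditions: 0.1 nM enzyme, 0.5 mM PEP, 0.1 mM ADP, 1 h, RT; normalized against uninhibited and no-enzyme wells.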
# Tb PYK inh = qHTS of Trypanosoma Brucei Inhibitors. hit rate 0.12% among 410,000. Potency, µM (doses to about 76.8 µM), for the others: top-dose activity, negative = inhibition, hits mostly inhibitors. pyruvate kinase (Trypanosoma brucei), Q57TT1. TbPYK enzyme, Kinase-Glo Plus ATP luminescence, 45 min; further: on the % scale 0 is the no-effect control and ±100 the full control effect; nearly all actives have a fitted effect of over 50% in size
#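 Screened from lowest to highest concentration, compounds were pinned into TbPYK/substrate mixtures, and ADP (130 uM final) was added. Plates sat at room temperature for 45 min prior to Kinase-Glo Plus detection by luminescence.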
# NS1 function inh = qHTS Assay for Inhibitors of Influenza NS1 Protein Function | Potency, µM (doses to about 46.1 µM), for inactives: at the highest dose activity, positive = more growth | hit rate 0.4% among 270,000 | AID 2326, 2010; calls by dose curve; further: actives are rising curves; nearly all actives have a fitted effect of over 50% in size
#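 OD600 was taken as the measure of yeast growth restored by compound in an NS1-expressing S. cerevisiae strain. Cells had been washed out of glucose medium and diluted 1:100 into galactose -URA medium, pH 6.0.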
# RE007 growth inh = qHTS Assay for Inhibitors of the HIV-1 protein Vpr; S. pombe RE007 Vpr strain, BacTiter-Glo ATP luminescence, 24 h; Potency, µM (top dose mostly 92.2 µM), for the others: top-dose activity change, negative = less growth, actives largely listed as inhibitors; hit rate 0.21% among 360,000; active means well fitted falling curve with a large enough effect; inconclusive means small, poorly fitted or top-dose-only effect; inactive means no such curve, though single readings can be large or run the other way; further: on the % scale 0 is the no-effect control and ±100 the full control effect; nearly all actives have a fitted effect of over 50% in size
#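 Fission yeast RE007 carrying one integrated HIV-1 vpr copy, seeded at OD 0.01 in PMG+AL medium with 23 nL pinned compound. Grown 24 h at 30 degrees; viability read by BacTiter-Glo luminescence after 5 min.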
# * marks the source's active call; other numbers are inactive results; u = inconclusive; x = no result shown; [ ] = another dose, or the depositor's remark. Unless noted, the call rests on the fitted dose curve; in most records, active means well fitted curve in the direction sought with a large enough effect; inconclusive means small, poorly fitted or top-dose-only effect, or another doubt; inactive means no such curve, though single readings can be large; an effect the other way counts as inactive or inconclusive. Potency means the concentration at half of the fitted maximal effect.
SMILES,Sm TGR inh,Giardia FBPA inh,LmPK inh,Tb PYK inh,NS1 function inh,RE007 growth inh
Cn1c(=O)c(=O)n(C)c2cc([N+](=O)[O-])c([N+](=O)[O-])cc21,20µM*,-20.3%,2.8%,1.2%,0.3%,9.0%
Cc1c(Br)c(O)c(Br)c(O)c1/C=N/n1c(-c2ccccc2)n[nH]c1=S,35.5µM*,-13.6%,-23.7%,u,7.7%,7.0%
CCCCOc1ccc(C2OC34CCCCC3C(C#N)(C#N)C2(C#N)C(=N)O4)cc1 (stereo not drawn),u,u,-0.5%,-11.1%,-1.2%,12.0%
Cc1nc2ccc(N=NN(C)C)cc2[nH]1,20µM*,-21.6%,u,u,3.2%,19.4%
CN(C)c1ccc(C=C2C(=O)NC(=S)NC2=O)cc1,x,x,x,31.6µM*,x,32.8%
Cc1ccc(-c2cc(C(F)(F)F)n3nc(C(=O)Nc4ccc(Cl)c(C(F)(F)F)c4)cc3n2)cc1,-0.6%,x,x,1.7%,x,x
CCCCN(C(=O)c1cc(-c2ccco2)nc2ccccc12)c1c(N)n(CCCC)c(=O)[nH]c1=O,3.55µM*,x,x,-13.4%,x,-4.5%
COc1cccc(OCc2nn[nH]n2)c1,-14.4%,u,-0.3%,-1.8%,12.3%,4.1%
COC(=O)C1CN(C#N)N(c2ccc(Cl)cc2)C12c1ccccc1-c1ccccc12 (stereo not drawn),5.62µM*,-7.9%,0.7%,-15.7%,29.9%,18.2%
O=C(NCC(c1cccnc1)N1CCc2ccccc2C1)C(=O)Nc1ccc(Cl)cc1 (stereo not drawn),-0.4%,x,x,-0.1%,x,x
CCOC(=O)/C(=C/C=C1\Sc2cc(C)c(C)cc2N1CC)C(C)=O,44.7µM*,-22.3%,5.3%,-3.4%,4.4%,-6.8%
O=C(NCc1ccc(Cl)cc1)C(=O)NCC(c1cccnc1)N1CCN(c2ccccc2)CC1 (stereo not drawn),-1.3%,x,x,-2.1%,x,x
Cc1ccc(C)c(CNC(=O)c2ccc3c(c2)nc2n3CCC(C)C2)c1 (stereo not drawn),5.1%,x,x,6.9%,x,x
O=C(N/N=C/C(Cl)=C/c1ccc([N+](=O)[O-])cc1)C(=O)Nc1ccccc1C(=O)O,14.1µM*,0.4%,-15.4%,-11.1%,9.3%,-24.1%
CCC1(C)NC(=O)N(CC(=O)Nc2sc3c(c2C(=O)OC)CCCCC3)C1=O (stereo not drawn),-0.9%,-4.6%,2.2%,-0.9%,3.3%,9.2%
CCC(C)(C)n1nnnc1C(c1cc2cc(C)cc(C)c2[nH]c1=O)N1CCCC1 (stereo not drawn),22.4µM*,-15.1%,2.5%,-6.2%,u,18.4%
Cc1ccccc1N(CC(=O)NCCSCc1ccco1)S(C)(=O)=O,22.4µM*,-1.2%,0.4%,-1.7%,u,-16.0%
COc1ccc(NC(=O)CC2C(=O)N(c3cccc(OC)c3)C(=O)N2CCC2=CCCCC2)cc1 (stereo not drawn),6.0%,x,x,7.3%,x,x
Cc1cnc(NC(=O)/C=C/c2ccc(Br)o2)s1,-0.9%,1.5%,-2.0%,-2.1%,-1.9%,-9.5%
O=C1NC(=Nc2ccccc2)/C(=C/c2ccco2)S1,50.1µM*,-18.0%,1.6%,1.2%,4.3%,-2.7%
COc1ccc(N(C)S(=O)(=O)c2cccc(C(=O)N3CCN(c4ccccc4)CC3)c2)cc1,-17.3%,x,x,-1.8%,x,2.4%
O=C(/C=C/c1cccnc1)c1ccc([N+](=O)[O-])cc1,8.91µM*,u,3.2%,4.2%,-6.7%,1.7%
O=C(NCCSCc1ccco1)Nc1ccccc1,35.5µM*,0.1%,2.7%,-3.4%,-17.0%,-1.1%
CC(C)C[C@H]1C(=O)N2CCC[C@H]2[C@]2(O)O[C@](NC(=O)[C@@H]3C=C4c5cccc6[nH]cc(c56)C[C@H]4N(C)C3)(C(C)C)C(=O)N12,5.62µM*,x,x,-2.6%,x,2.1%
COc1ccccc1C=CC(=O)C=Cc1ccccc1OC,x,x,x,-0.4%,x,-18.0%
SMILES,Sm TGR inh,Giardia FBPA inh,LmPK inh,Tb PYK inh,NS1 function inh,RE007 growth inh
NS(=O)(=O)c1ccc(NC(=S)Nc2ccc(S(=O)(=O)N3CCCC3)cc2)cc1,25.1µM*,-12.8%,9.3%,0.9%,x,36.3%
COc1ccccc1CCNC(=O)CSc1ccc(-c2ccco2)nn1,3.55µM*,u,-10.6%,-19.0%,x,1.7%
Cc1ccc(N=C2NC(=O)S/C2=C\c2ccco2)cc1,-29.7%,-19.1%,-6.5%,7.8%,17.7%,3.2%
COCCOC(=O)c1nccnc1C(=O)Nc1ccc(S(=O)(=O)N2CCOCC2)cc1,3.2%,8.5%,-2.6%,-8.1%,-1.0%,0.8%
COC(=O)c1ccc(NC(=O)CSc2ncc3c(n2)-c2cc(Cl)ccc2N(Cc2ccccc2)S3(=O)=O)cc1,-1.5%,x,x,-4.3%,x,x
CCOc1ccccc1N(CC(=O)NCCSCc1ccco1)S(=O)(=O)c1ccccc1,39.8µM*,0.9%,2.0%,0.0%,16.4%,1.9%
Cc1cccc(NC(=O)CCC(=O)OCC(=O)c2ccc(Oc3ccc([N+](=O)[O-])cc3)cc2)c1,39.8µM*,-2.0%,1.2%,-8.2%,-10.4%,-5.0%
CN(C)c1ccc(/C=C2\C(=O)NC(=O)N(Cc3ccc(F)cc3)C2=O)cc1,0.794µM*,0.8%,2.1%,-17.4%,-2.8%,27.3%
O=C1[C@@H]2[C@H](C(=O)N1Cc1ccco1)[C@H]1C=C[C@@H]2C1,50.1µM*,3.5%,-0.3%,-3.9%,3.7%,12.5%
O=C(Nc1nc2n(n1)C(c1ccc(F)cc1)C=C(c1ccc(Cl)cc1)N2)c1ccco1 (stereo not drawn),0.4%,x,x,-10.8%,x,x
CCCCC[C@H](O)/C=C/C=C\CCCCCCCCCC(=O)O,x,3.8%,x,x,x,x
CC[C@H](C)[C@H](NC(=O)CNC(=O)[C@@H](NC(=O)[C@@H](NC(=O)[C@H](Cc1ccc(O)cc1)NC(=O)[C@H](CC(C)C)NC(=O)[C@H](C)NC(=O)[C@H](CCC(N)=O)NC(=O)CNC(=O)[C@@H]1CCCN1C(=O)CNC(=O)[C@H](Cc1ccccc1)NC(=O)[C@H](Cc1cnc[nH]1)NC(=O)[C@@H](NC(=O)CNC(=O)[C@H](CCCNC(=N)N)NC(=O)[C@H](CCCNC(=N)N)NC(=O)[C@@H](NC(=O)[C@H](CC(N)=O)NC(=O)[C@@H](N)CS)[C@@H](C)O)[C@@H](C)CC)[C@@H](C)O)[C@@H](C)O)C(=O)O,x,0.9%,x,x,x,x
COc1ccccc1-c1ccc(SCC(=O)NCCc2ccccc2)nn1,3.3%,-3.0%,15.1%,-10.5%,x,10.4%
N/C(=N\OC(=O)c1ccc(F)cc1)c1ccccc1,8.6%,1.8%,7.94µM*,u,-63.7%,u
CNc1ccc(Br)cc(C(=O)/C=C/c2cccc(OC)c2OC)c1=O,7.08µM*,u,-0.5%,x,10.0%,-10.1%[3.69 µM]
COc1ccc(C[C@H]2CN3C(=NC[C@@H]3Cc3ccccc3)N2CCNC(=O)c2ccc(C)c(Br)c2)cc1,11.2µM*,4.9%,5.8%,-4.9%,5.4%,4.4%
Oc1c(Br)cc(/C=N/n2c(-c3ccccc3)n[nH]c2=S)cc1Br,3.2%,8.0%,17.8µM*,u,14.3%,-4.1%
Cc1ccc(C(=O)N[C@@H](C)CN2C3=NC[C@H](C(C)C)N3C[C@H]2Cc2ccc(O)cc2)cc1Br,8.91µM*,3.1%,-9.1%,-16.6%,-6.2%,-27.9%
COc1cccc(CN2CCN(S(=O)(=O)c3ccc(Br)cc3)CC2)c1,1.4%,0.8%,2.9%,0.0%,-34.8%,-5.8%
Cc1ccc(-n2c(=O)c3c(cnn3C)n(CC(=O)Nc3cccc(Cl)c3)c2=O)cc1,5.9%,x,x,1.5%,x,x
